Pf growth 96h – P. falciparum growth inhibition at 96 hour, primary screen for plastid delayed-death inhibitors; P. falciparum luciferase reporter growth, 96 h; Potency, µM (top dose mostly 28.7 µM), without a hit: top-dose activity change, negative = inhibition, hits mostly inhibitors; hit rate 6.9% among 320,000; AID 504834; further: potency means the concentration at half of the fitted maximal effect; on the % scale 0 is the no-effect control and ±100 the full control effect
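Erythrocytes infected with luciferase-expressing P. falciparum were dispensed at 2% hematocrit and 0.05% parasitemia (final), then incubated with compounds 96 hours at 37 C in 5% CO2. Luminescence after detection reagent addition reported growth.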
Shiga toxin inh – inhibitors of Shiga toxin in Vero cells. Vero cells, Shiga toxin protein synthesis inhibition reporter. inhibition, % at 38.7 µM. hit rate 9.2% among 290,000; in the data active means inhibition mostly above about 28%, no sharp cut-off; inactive means mostly below about 43%; further: 0% is about no effect
Cycloheximide cs – counter-screen for Shiga toxin inhibitors: cycloheximide protein synthesis inhibition; max response, %; cell reporter, cycloheximide protein synthesis inhibition counterscreen; hit rate 12% among 300,000; in the data active means max response mostly above about 13%, no sharp cut-off; inactive means mostly below about 14%; further: read at 38.3 µM for the half of the compounds with a filed dose; 0% is about no effect
Pf growth 48h – P. falciparum growth inhibition at 48 hours (one generation). P. falciparum luciferase growth in erythrocytes, 48 h. Potency, µM (series often up to 28.7 µM), inactives show at the highest dose activity change, negative = inhibition, actives largely listed as inhibitors. hit rate 5.9% among 310,000; further: potency means the concentration at half of the fitted maximal effect; on the % scale 0 is the no-effect control and ±100 the full control effect
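Erythrocytes infected with P. falciparum carrying an integrated firefly luciferase reporter (2% hematocrit, 0.1% parasitemia final) were exposed to compounds in RPMI 1640 with 0.5% Albumax at 37 C, 5% CO2. Growth inhibition was scored as reduced luminescence.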
An asterisk follows results filed as active. In the library only some 21% were active in any assay of this set; here they are far more common. Unless noted, the call rests on the fitted dose curve; in most records, active means well fitted inhibition curve with a large enough effect; inconclusive means small, poorly fitted or top-dose-only effect, or another doubt; inactive means no such curve, though single readings can be large or run the other way.

What do the screens show for `Cn1cc(/C=C(\NC(=O)c2ccccc2Cl)C(=O)NCCCN2CCOCC2)c2ccccc21`?
Pf growth 96h: 10.4µM*; Shiga toxin inh: 6.1; Cycloheximide cs: 0.6; Pf growth 48h: inconclusive

How did CCOC(=O)C1(CCc2ccccc2)CCN(C2Cc3ccccc3C2)CC1 do in these assays?
Pf growth 96h: -27.1%; Shiga toxin inh: 76.1*; Cycloheximide cs: 27.0*; Pf growth 48h: inconclusive

What do the screens show for `CC1CCN(C(=O)c2cc(Cl)ccc2NC(=O)c2ccco2)CC1`?
Pf growth 96h: 2.33µM*; Shiga toxin inh: -4.7; Cycloheximide cs: -3.3; Pf growth 48h: 6.5%

What do the screens show for `CC(=O)CSc1nc2cc3c(cc2cc1C#N)OCCO3`?
Pf growth 96h: 166.6%; Shiga toxin inh: 32.0; Cycloheximide cs: 13.6; Pf growth 48h: 383.5%

Results for CN(C(=O)CSc1nnc(-c2ccccc2)o1)c1c(N)n(Cc2ccccc2)c(=O)[nH]c1=O ?
Pf growth 96h: -5.6%; Shiga toxin inh: -6.1; Cycloheximide cs: -1.9; Pf growth 48h: 0.0%

Results for CCCCNC(=O)[C@@](CC)(ONc1ccccc1C(F)(F)F)c1cccc2ccccc12 ?
Pf growth 96h: inconclusive; Pf growth 48h: 8.28µM*

What do the screens show for `COc1ccc(S(=O)(=O)N2CCN(c3ccccc3OC)CC2)cc1-c1noc(C)n1`?
Shiga toxin inh: -6.9; Cycloheximide cs: 8.4

How did CC(C)OC(=O)CC(=O)CSc1nc2c(cc1C#N)CCCCCC2 do in these assays?
Shiga toxin inh: 17.0; Cycloheximide cs: 14.7; Pf growth 48h: -7.2%

What do the screens show for `CCOC(=O)c1ccc(N2C(=O)C=CC2=O)cc1`?
Shiga toxin inh: -11.8; Cycloheximide cs: 6.6; Pf growth 48h: 22.2%

Results for Cc1cccc(Nc2nc(N)nc(CN3CCC(C(N)=O)CC3)n2)c1C ?
Shiga toxin inh: 8.8; Cycloheximide cs: -1.6; Pf growth 48h: -2.9%

How did C/C(=N/NC(=O)CN(c1ccccc1)S(=O)(=O)c1ccccc1)c1ccccc1O do in these assays?
Pf growth 96h: inconclusive; Shiga toxin inh: 4.9; Cycloheximide cs: -1.0; Pf growth 48h: inconclusive

What do the screens show for `Cc1ccc(-c2sc(-c3ccccc3)nc2CC(=O)Nc2ccccc2F)cc1`?
Pf growth 96h: -80.6%; Shiga toxin inh: -5.5; Cycloheximide cs: -0.5; Pf growth 48h: inconclusive

Results for Cn1c(=O)n(CCc2ccccc2)c(=O)c2c1nc1n2CCCN1Cc1ccccc1 ?
Pf growth 96h: -26.5%; Shiga toxin inh: -6.1; Cycloheximide cs: -4.7; Pf growth 48h: inconclusive

What do the screens show for `Fc1ccc(-c2nc3ccncc3[nH]2)cc1`?
Pf growth 96h: inconclusive; Shiga toxin inh: 27.9; Cycloheximide cs: 23.4*

How did CN(C)CCNCc1ccc(OC2CCCC2)cc1 do in these assays?
Pf growth 96h: 9.28µM*; Shiga toxin inh: -9.1; Cycloheximide cs: -3.0

How did CCCN(CCC)S(=O)(=O)c1cccc(-c2csc(C)n2)c1 do in these assays?
Pf growth 96h: inconclusive; Shiga toxin inh: -6.6; Cycloheximide cs: -0.7; Pf growth 48h: 10.4µM*

Results for COc1cccc(CNc2cccc(C(F)(F)F)c2)c1O ?
Pf growth 96h: inconclusive; Shiga toxin inh: 9.8; Cycloheximide cs: 6.5; Pf growth 48h: -3.6%

Results for CCOC(=O)c1sc(NC(=O)CN2CCCC2)c(C(=O)OCC)c1C ?
Pf growth 96h: 133.8%; Shiga toxin inh: -5.2; Cycloheximide cs: -2.6; Pf growth 48h: 8.3%

Results for O=C(CN1C(=O)S/C(=C\c2cccs2)C1=O)Nc1ccc(C(=O)O)c(O)c1 ?
Pf growth 96h: 1.6%; Shiga toxin inh: 0.5; Cycloheximide cs: -0.8; Pf growth 48h: -4.2%

How did Cc1ccc([N+](=O)[O-])cc1NC(=O)CSc1nnc(C)n1CC1CCCO1 (stereo not drawn) do in these assays?
Pf growth 96h: 0.0%; Shiga toxin inh: -5.0; Cycloheximide cs: -1.5; Pf growth 48h: 46.9%

What do the screens show for `O=[N+]([O-])c1ccc(Cl)c(NC(=S)N2CCCC2)c1`?
Pf growth 96h: 24.0%; Shiga toxin inh: 49.7*; Cycloheximide cs: 32.6*; Pf growth 48h: 36.3%

How did COc1cc(SC)ccc1C(=O)NCc1ccccc1 do in these assays?
Pf growth 96h: inconclusive; Shiga toxin inh: 36.3*; Cycloheximide cs: 26.0*; Pf growth 48h: 1.3%

Results for CCOc1ccc(N(CC)C(=O)c2cn(CC)c(=O)c3cc(OC)c(OC)cc23)cc1 ?
Pf growth 96h: -2.7%; Shiga toxin inh: -8.2; Cycloheximide cs: -3.9

How did O=C(NCc1ccco1)C(=O)NCC(c1ccco1)N1CCOCC1 (stereo not drawn) do in these assays?
Pf growth 96h: 14.4%; Shiga toxin inh: -18.1; Cycloheximide cs: -1.3; Pf growth 48h: 0.0%

How did Cc1cc(C)c(N2CCN(S(=O)(=O)N3CCCCCC3)CC2)c(C)c1 do in these assays?
Shiga toxin inh: -4.6; Cycloheximide cs: -1.6; Pf growth 48h: 10.4µM*

Results for O=C(CCCOc1ccccc1)N1CCCCC1 ?
Pf growth 96h: 29.6%; Shiga toxin inh: 17.2; Cycloheximide cs: 54.8*

How did COc1cccc(/C=N/NC(=S)Nc2cccc(C(=O)O)c2)c1 do in these assays?
Pf growth 96h: inconclusive; Shiga toxin inh: 95.4*; Cycloheximide cs: 36.5*; Pf growth 48h: 442.4%

Results for Cc1nn(-c2ccccc2)c(C)c1Cc1ccc(O)cc1 ?
Pf growth 96h: 46.6%; Shiga toxin inh: 76.6*; Cycloheximide cs: 26.5*; Pf growth 48h: 42.5%

How did COc1ccccc1C(=O)NCC(=O)OC(C)C(=O)N1CCOCC1 (stereo not drawn) do in these assays?
Pf growth 96h: 7.2%; Pf growth 48h: 4.1%

How did Cc1ccc(S(=O)(=O)n2nccc2-c2c(-c3ccccc3)noc2C)cc1 do in these assays?
Pf growth 96h: inconclusive; Shiga toxin inh: -5.2; Cycloheximide cs: 1.0; Pf growth 48h: 5.86µM*

Results for Cn1cccc1C(=O)OCC(=O)c1cc2ccccc2o1 ?
Pf growth 96h: 68.4%; Shiga toxin inh: 62.3*; Cycloheximide cs: 28.8*; Pf growth 48h: 79.4%

What do the screens show for `CCOc1ccc(CC(=O)NNC(=O)/C=C/C(=O)O)cc1`?
Pf growth 96h: 15.4%; Shiga toxin inh: 3.2; Cycloheximide cs: 0.7; Pf growth 48h: 5.2%

Results for Cc1cc(C)cc(-n2c(SCC(=O)NCc3ccc4c(c3)OCO4)nc3ccccc3c2=O)c1 ?
Pf growth 96h: inconclusive; Shiga toxin inh: -8.7; Cycloheximide cs: -2.6; Pf growth 48h: inconclusive

What do the screens show for `COc1ccc(N=C2NC(=O)/C(=C\c3ccco3)S2)cc1`?
Pf growth 96h: -16.7%; Shiga toxin inh: 66.4*; Cycloheximide cs: 23.2*; Pf growth 48h: inconclusive

Results for COc1cccc(NC(=O)CCNC(=O)c2ccccc2Cl)c1 ?
Pf growth 96h: 0.0%; Shiga toxin inh: 8.1; Cycloheximide cs: 15.3; Pf growth 48h: 0.0%

Assay outcomes from PubChem BioAssay.
